ROC1-CUL1 inh – inhibitors of human ROC1-CUL1 ubiquitin ligase activity; E3 ubiquitin-protein ligase RBX1 (Homo sapiens) + Cullin-1 (Homo sapiens), P62877+Q13616; in vitro K48 di-Ub FRET, acceptor:donor ratio, 45 min; inhibition, % at 10 µM; 140,000 tested, 0.6% active; AID 1347404, 2020; in the data active means inhibition above about 25%
Target sequence (P62877 whole entry, looked up): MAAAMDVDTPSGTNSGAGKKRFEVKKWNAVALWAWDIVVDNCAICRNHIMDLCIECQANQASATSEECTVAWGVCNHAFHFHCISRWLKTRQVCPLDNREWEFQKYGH
Target sequence (Q13616 whole entry, looked up): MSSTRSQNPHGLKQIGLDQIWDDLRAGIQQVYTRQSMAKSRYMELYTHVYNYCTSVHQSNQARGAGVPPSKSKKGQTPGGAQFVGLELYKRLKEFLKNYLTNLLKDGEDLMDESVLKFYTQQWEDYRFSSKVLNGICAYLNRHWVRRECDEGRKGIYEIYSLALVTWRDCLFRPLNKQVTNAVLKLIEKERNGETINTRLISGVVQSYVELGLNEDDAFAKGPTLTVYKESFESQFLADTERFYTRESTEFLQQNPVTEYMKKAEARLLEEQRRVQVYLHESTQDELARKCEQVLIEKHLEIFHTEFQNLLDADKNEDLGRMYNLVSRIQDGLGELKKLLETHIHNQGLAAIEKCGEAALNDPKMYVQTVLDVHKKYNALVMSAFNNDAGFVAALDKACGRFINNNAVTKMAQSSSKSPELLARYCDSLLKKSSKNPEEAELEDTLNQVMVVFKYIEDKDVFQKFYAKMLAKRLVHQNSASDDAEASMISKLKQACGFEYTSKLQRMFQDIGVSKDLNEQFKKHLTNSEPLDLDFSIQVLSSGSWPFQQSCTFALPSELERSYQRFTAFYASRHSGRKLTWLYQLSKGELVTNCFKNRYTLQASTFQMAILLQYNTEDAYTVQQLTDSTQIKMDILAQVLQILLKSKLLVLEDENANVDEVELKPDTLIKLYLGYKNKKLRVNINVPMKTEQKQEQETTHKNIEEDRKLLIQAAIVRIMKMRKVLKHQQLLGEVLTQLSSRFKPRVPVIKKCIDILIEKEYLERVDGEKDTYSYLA
Each line names hits and unclear results; the compound was inactive in the other large screens. The full list was thinned out, with hits kept by preference.

CCCC(C(=O)NC1CCCCC1)(c1ccccc1)c1ccccc1	none
N#Cc1ccc(/C=C2/SC(=Nc3ccccc3)N(Cc3ccc(C(=O)O)cc3)C2=O)cc1	none
CC1=Nc2nonc2NC(=O)C1	none
O=C(c1cc2nc(-c3cccs3)cc(C(F)(F)F)n2n1)N1N=C(C(F)F)CC1(O)C(F)F (stereo not given)	none
O=C(O)c1cc2c3c(c1)C1C=CCC1C(c1ccccc1Cl)N3CC1CC=CC21 (stereo not given)	ROC1-CUL1 inh 100.7
O=C1C(=O)c2ccccc2/C1=C\c1cccs1	none
O=[N+]([O-])c1cc(C=Nc2c(Cl)cc(Cl)c(N=Cc3cc([N+](=O)[O-])c(O)cc3O)c2Cl)c(O)cc1O	ROC1-CUL1 inh 107.6
CCN=C1CC=CC=C(C(=O)/C=C/c2ccccc2C)C1=O	ROC1-CUL1 inh 73
CCOC(=O)C(Sc1nc(SC(C(C)=O)C(=O)OCC)c2c(C)c(C)sc2n1)C(C)=O (stereo not given)	none
O=C(CCSC1=NCCS1)Nc1ccc(Cl)cc1	none
O=C(O)c1cc(C(F)(F)F)ccc1Sc1ccccc1	ROC1-CUL1 inh 58
Cc1cc(C)cc(N2C(=O)NC(=O)/C(=C/c3ccc(-c4cccc(C(=O)O)c4)o3)C2=O)c1	ROC1-CUL1 inh 85
Cc1ccc(CN2CCC(N3CCCC(C(=O)NCc4ccccc4)C3)CC2)o1 (stereo not given)	none
NC(=O)c1ccccc1OCCc1ccccc1	none
CCCNC(=O)c1cc2c(=O)n3ccccc3nc2n1C	none
O=C(O)c1ccc2c(c1)C1C=CCC1C(C1CC=CCC1)N2 (stereo not given)	ROC1-CUL1 inh 100.5
COc1cc(CNc2ccc(N3CCCC3)cc2)cc(Cl)c1OC	none
CCNS(=O)(=O)c1cc(C(=O)N2CCOCC2)ccc1OC	none
CCc1cc(=O)[nH]c(-c2ccc(CN3CCC(Cn4cccn4)CC3)cc2)n1	none
COc1cc2ccccc2cc1C(=O)Nc1ccc(N2CCN(C(=O)c3ccc(C)cc3)CC2)cc1	none
CCc1ccc(N2NC(=O)/C(=C/c3ccc(-c4ccc(S(=O)(=O)Nc5nccs5)cc4)o3)C2=O)cc1	ROC1-CUL1 inh 93
Cc1ccc2oc3ccccc3c(=O)c2c1	none
CC(C)c1ccc(-c2c(C#N)c(N)nc3c2CCCCCC3)cc1	none
O=C(NCCCN1CCCC1=O)c1cc(COc2ccc3ncccc3c2)on1	none
CC(=O)Nc1ccc(S(=O)(=O)NNC(=O)CCCOc2ccc(Cl)cc2Cl)cc1	none
COc1ccc(/C=C2\COc3ccccc3C2=O)cc1OC	none
COc1ccc(/C=C/C(=O)N2c3ccc(C)cc3-c3c(ssc3=S)C2(C)C)cc1	none
O=C(/C=C/c1ccco1)NCc1cccc(CNC(=O)/C=C/c2ccco2)c1	ROC1-CUL1 inh 97
Cc1ccc(Cn2c(N3CCN(C)CC3)nc3c2c(=O)n(C)c(=O)n3C)cc1	none
O=C(O)Cc1ccccc1Sc1ccc(Cl)cc1	none
O=C(O)c1ccc(-c2ccc(/C=C3\SC(=O)N(CC(=O)N4CCOCC4)C3=O)o2)cc1Cl	none
CCc1ccc(NC(=O)CSc2c(-c3ccccc3)c3cc(Cl)ccc3[nH]c2=O)cc1	none
O=C(/C=C/c1ccccc1)C1C(=O)C(=O)N(c2ccccn2)C1c1ccccc1 (stereo not given)	none
NS(=O)(=O)c1ccc(NCc2ccccc2OCc2ccccc2F)cc1	none
CNC(=O)CSc1nc(-c2ccccc2)cs1	none
CC(C)Oc1ccc(C(=O)C2C(=O)C(=O)N(c3ccccn3)C2c2ccc(Cl)cc2)cc1 (stereo not given)	none
O=C(NCc1ccccc1F)c1ccc(N2CCC(NCc3cnn(Cc4ccccc4)c3)CC2)cc1	none
COc1ccc(OCC(=O)Nc2ccc(C(=O)/C=C/c3ccc(SC)cc3)cc2)cc1	none
CC1=NC2=NC(=O)/C(=C/c3ccc(Br)cc3)N2C(=O)C1	ROC1-CUL1 inh 79.2
COC(=O)N(C)C(CC(=O)C(C)(C)C)c1ccccc1 (stereo not given)	none
Oc1cc(-n2cccn2)c(O)c2ccccc12	ROC1-CUL1 inh 42
CCOCC(=O)Nc1ccccc1OC	none
Cc1cccc(N=C2NC(=O)/C(=C\c3ccc(OCc4ccccc4)cc3)S2)c1	none
CCN=C1CC=CC=C(C(=O)/C=C/c2ccccc2Cl)C1=O	none
CCn1cc(C(=O)N2CCCC(C(=O)c3ccc4ccccc4c3)C2)cn1 (stereo not given)	ROC1-CUL1 inh 68
CCN(CC)CCCN1C(=O)C(=O)C(C(=O)c2ccc(OCc3ccc(C)cc3)cc2)C1c1ccc(O)cc1 (stereo not given)	none
CSc1nsc(SCSc2nc(SC)ns2)n1	ROC1-CUL1 inh 36
COc1cc(CNc2ccc(N3CCCCC3)cc2)cc(Cl)c1OCc1cccs1	none
O=C(COc1cccc2ccccc12)Nc1ccc(Cl)cc1C(=O)O	ROC1-CUL1 inh 25
N#CC(C#N)=C/C=C(/Cl)c1ccccc1	none
Cc1cccc(N2NC(=O)/C(=C/c3ccc(-c4ccc(S(N)(=O)=O)cc4)o3)C2=O)c1	ROC1-CUL1 inh 31.8
COc1cccc(C(C2C(=O)Oc3ccc(C)cc3C2=O)C2C(=O)Oc3ccc(C)cc3C2=O)c1 (stereo not given)	none
C=CCSc1nc2ccccc2c(=O)[nH]1	none
COc1cc(/C=C2\SC(=S)N(Cc3ccccc3)C2=O)ccc1OCC(=O)O	none
Cn1nccc1C(=O)n1cnc2ccccc21	none
COC1=CC=C(C(=O)O)CC=C1	none
Cc1cc(C)c(S(=O)(=O)N(C)C)cc1C	none
O=C1Nc2ccccc2C(=O)C1Sc1ccccc1 (stereo not given)	none
c1ccc(-c2noc(CN3CCc4[nH]ncc4C3)n2)nc1	none
CC(C)NC(=O)c1ccc(NC(=O)C(F)(F)C2(F)OC(F)(F)C(F)(F)C2(F)F)cc1 (stereo not given)	none
O=C1C(=O)/C(=C/c2ccccc2)CCC/C1=C/c1ccccc1	none
CCOc1cc(/C=C2/C(=N)N3C=C(C)SC3=NC2=O)ccc1OCCOc1ccc(C)c(C)c1	none
Cc1ccc(Cn2c(-c3ccccc3)c(-c3ccccc3)c3c(=O)[nH]cnc32)cc1	none
CCOC(=O)CSc1nnc2n(-c3ccc(C)cc3)c(=O)c3c(n12)-c1ccccc1CC31CCCCC1	none
COc1ccc(CCNC(=S)Nc2cc(Cl)ccc2Cl)cc1OC	none
N#C/C(=N\Nc1c(Cl)cc(Cl)cc1Cl)C(=O)c1ccc(Cl)cc1	ROC1-CUL1 inh 82.2
O=C(COc1ccc(Cl)cc1Cl)Oc1ccc(Br)cc1Cl	none
CC(/C=C/c1ccco1)=N/NC(=O)c1ccccc1Cl	none
CCOC(=O)c1sc(SC)c(C#N)c1O	none
CCN=C1CC=C(Br)C=C(C(=O)/C=C/c2cc(OC)ccc2OC)C1=O	ROC1-CUL1 inh 55
COc1ccc(CNC(=O)c2nn3c(C(F)(F)F)cc(-c4ccc(Br)cc4)nc3c2Br)cc1	none
CCCOC(=O)c1cc(-c2ccc(/C=C3/C(=O)NN(c4ccc(CC)cc4)C3=O)o2)ccc1Cl	none
COc1cccc2ccc(CN3CCC(N4CCC(C(=O)NC5CC5)CC4)CC3)nc12	none
O=CNc1c(Br)cc(Br)cc1Br	none
Cc1cc(C)cc(OCc2ccc(C(=O)N/N=C\C=C\c3ccccc3[N+](=O)[O-])o2)c1	none
CCOC(=O)c1sc(NC(=O)C(F)(F)F)c(C#N)c1C	none
COc1cc(-c2nc(CN(CCO)C(C)C)c(C)o2)ccc1F	none
CCN(CC)Cc1nc2ccccc2c(=O)[nH]1	none
Cc1cc(C)c(C)c(OC(=O)C23CCC(C)(C(=O)O2)C3(C)C)c1 (stereo not given)	none
CCOC(=O)c1c(-c2ccc(C)c(C)c2)csc1NC(=O)CC(C)C	none
CC(=O)Cc1ccccc1/C=C1\OC(=O)c2ccccc21	none

Compound activity deposited in PubChem by Pan Lab, Icahn School of Medicine at Mount Sinai.
